DRD3 agonist: qHTS of D3 Dopamine Receptor Agonist: qHTS | D3R DiscoveRx beta-arrestin cells, luminescence, 90 min | max activation, % | actives 0.58% (n = 410,000) | AID 652048, 2013; in the data active = max activation above about 30%; also: 0% is about no effect
Target sequence (P35462 whole entry, looked up): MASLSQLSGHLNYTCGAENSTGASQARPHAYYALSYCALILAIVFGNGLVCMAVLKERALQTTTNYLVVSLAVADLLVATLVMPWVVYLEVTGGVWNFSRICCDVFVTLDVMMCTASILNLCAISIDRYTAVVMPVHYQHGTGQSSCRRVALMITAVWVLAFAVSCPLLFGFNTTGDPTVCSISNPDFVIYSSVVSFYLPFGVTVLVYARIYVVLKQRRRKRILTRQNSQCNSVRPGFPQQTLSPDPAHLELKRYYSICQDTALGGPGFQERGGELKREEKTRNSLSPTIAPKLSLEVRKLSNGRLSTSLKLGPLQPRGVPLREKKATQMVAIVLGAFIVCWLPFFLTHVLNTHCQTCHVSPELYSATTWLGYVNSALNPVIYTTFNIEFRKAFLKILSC
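Agonist-mode cell screen: cells plated at 1500/well and incubated overnight at 37 °C, then exposed to library compounds for 90 min at 37 °C. Detection reagent was added for 30–60 min at room temperature, and luminescence was read.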
D1 antagonist: Antagonist of Human D 1 Dopamine Receptor: qHTS; D(1A) dopamine receptor (Homo sapiens), P21728; HEK293 TREx D1 cells, calcium flux, dopamine EC80; stronger effect = lower value; activity change, negative = inhibition, % at 10 µM; actives 3.2% (n = 360,000); AID 504652, 2011; in the data active = activity change below about -30%; also: % is scaled to controls: 0 for no effect and ±100 for the full control effect
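After overnight tetracycline induction at 30 C, force-coupled D1 HEK293 cells took up a no-wash calcium dye at room temperature. Compounds were added and monitored 180 s, and the response to EC80 dopamine was then recorded.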
D1 ag: Allosteric Agonists of the Human D1 Dopamine Receptor: qHTS | D(1A) dopamine receptor (Homo sapiens), P21728 | HEK293 T-REx D1 cells, calcium flux, agonist mode | activation, % at 2 µM | actives 1% (n = 360,000); in the data active = activation above about 30%; also: 0% is about no effect
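Agonism was scored from calcium flux recorded over 180 s (1 read/s) after pintool compound addition, following a 10-cycle baseline. Cells were inducible force-coupled HEK293 TREx D1, plated overnight at 30 C and loaded with no-wash calcium dye.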
D1 PAM: Potentiators of Human D1 Dopamine Receptor: qHTS | D(1A) dopamine receptor (Homo sapiens), P21728 | HEK293 TREx D1 cells, calcium flux, dopamine EC20 potentiation | potentiation, % at 10 µM | actives 0.036% (n = 360,000) | AID 504651, 2011; in the data active = potentiation above about 30%; also: 0% is about no effect
D3 antag: qHTS of D3 Dopamine Receptor Antagonist: qHTS; D(3) dopamine receptor (Homo sapiens), P35462; D3R cells, DiscoveRx beta-arrestin luminescence, antagonist mode; stronger effect = lower value; max response, negative = inhibition, %; actives 2.5% (n = 360,000); in the data active = max response below about -50%; inconclusive = no clear call, values can overlap the other calls; also: % is scaled to controls: 0 for no effect and ±100 for the full control effect
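Cells expressing the human receptor were seeded at 1500 cells/well, incubated overnight at 37 degrees C in 5% CO2, then exposed to library compounds with dopamine controls for 90 minutes at 37 degrees C before luminescent detection.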
Starred values were filed as active, the others as inactive; ? = inconclusive; nt = no result given. Rows were chosen to be rich in hits. Some 6% of all compounds tested hit in one or more screens of this group.

SMILES | DRD3 agonist | D1 antagonist | D1 ag | D1 PAM | D3 antag
O=C1NC2(CCCCCC2)C(=O)N1Cc1ccccc1Cl | 1 | 9 | 1 | -8 | 0
OC(CSc1ccccc1Cl)CN1CCN(c2ccc(F)cc2)CC1 (configuration not stated) | -28 | -8 | 3 | -7 | -81*
Cc1ccc(NC(=O)CSc2n[nH]c(C)c2[N+](=O)[O-])cc1C | -7 | -15 | 14 | -4 | -1
CCOc1ccc(S(=O)(=O)NCCC(=O)NCC(c2ccc(F)cc2)N2CCOCC2)cc1 (configuration not stated) | -9 | -78* | 1 | -17 | -10
CC(=O)c1ccc(N2CCN(S(=O)(=O)c3ccc4c(c3)C(C)(C)C(=O)N4)CC2)cc1 | 1 | -8 | 4 | -1 | nt
CSc1nnc(C)c(/C=C/Nc2ccc(F)cc2)n1 | -8 | 0 | 32* | -2 | 0
COc1cc2ccccc2cc1C(=O)N/N=C/c1cccs1 | -1 | nt | nt | nt | ?
O=C(COC(=O)c1ccc(Cl)cc1O)NC(=O)C1CCCCC1 | 4 | -16 | -2 | -2 | 5
CCCN(CC1CC1)c1cc2c(c3c1ccn3C)C1CCC2O1 (configuration not stated) | -15 | nt | nt | nt | ?
Cc1ccc(CN2C(=O)C(=O)c3cc(C)ccc32)cc1 | -11 | nt | nt | nt | -54*
COc1ccc(C)cc1-n1nnc(-c2nc(-c3ccccc3Cl)no2)c1N | 5 | -6 | 7 | -5 | nt
OCCC1CN(Cc2cc3c(cc2Cl)OCO3)CCN1Cc1ccccc1 (configuration not stated) | -24 | -10 | 7 | 5 | -53*
Cc1ccc(NC(=S)NCc2cccn2C)cc1 | 32* | -14 | 0 | -3 | -16
O=C(CCN1CCCCCC1)Nc1cccc(Cl)c1 | -28 | 13 | 7 | -3 | -143*
CC(=O)Oc1oc(-c2ccccc2)nc1/C=N/c1ccccn1 | -11 | -3 | 11 | -5 | -62*
Cc1ccc2nc(CN3CCN(S(=O)(=O)c4ccc(F)cc4)CC3)oc2c1 | -5 | 1 | -1 | 5 | nt
CCOc1c(Cl)cc(CNCC(C)C)cc1OC | -15 | 4 | 7 | 3 | 18
C=CC[n+]1c(-c2ccc(C)cc2)csc1Nc1ccc(NC(C)=O)cc1 | 2 | -47* | 5 | -14 | 8
COc1ccccc1NC(=O)c1cc2ccc(O)cc2o/c1=N\O | -2 | 0 | 0 | 1 | -75*
CCOc1ncccc1C(=O)NNC(=O)c1cccc(S(=O)(=O)Nc2ccc(OC)cc2)c1 | -11 | -46* | 3 | -14 | -5
O=C(Nc1ccccc1C(=O)NCCN1CCOCC1)c1ccc(Cl)cc1Cl | -2 | -31* | 0 | -7 | 6
COc1ccc(S(=O)(=O)N2CCCCC2)cc1N(C)S(=O)(=O)c1ccccc1 | -8 | -27 | 1 | 0 | -9
O=S(=O)(c1ccccc1)N(Cc1nc(-c2ccccc2)no1)C1CCCCC1 | -15 | -21 | 6 | 7 | -53*
COc1ccc(-c2nnc(SCC(=O)Nc3ccc(C(C)=O)cc3)nc2-c2ccc(OC)cc2)cc1 | -11 | -70* | 3 | -9 | nt
CCOC(=O)C1CCN(CC(C)(C)NS(=O)(=O)c2ccc(Cl)cc2)CC1 | -11 | -31* | 2 | -12 | -17
CCCn1c(C)cc(C(=O)CSc2nc3nc(C)cc(C)n3n2)c1C | 14 | -49* | 2 | -6 | -6
CC(C)n1cnnc1SCC(=O)NNC(=O)COc1ccc(Cl)cc1 | 6 | 10 | 1 | -1 | 13
CCN(Cc1ccccc1)Cc1c(F)cccc1F | -12 | -3 | 1 | -3 | -13
